# From ChEMBL document CHEMBL1961873, “Compounds: GSK PKIS; Assays: Nanosyn kinase panel” (2012)
# Columns and labels:
# [1] = target: Tyrosine-protein kinase receptor UFO (Homo sapiens) (UniProt P30530); details: at 1 µM
# [2] = target: Tyrosine-protein kinase Blk (Homo sapiens) (UniProt P51451); details: at 0.1 µM
# [3] = target: Tyrosine-protein kinase Blk (Homo sapiens) (UniProt P51451); details: at 1 µM
# [4] = target: T1, Cytoplasmic tyrosine-protein kinase BMX (Homo sapiens) (UniProt P51813); details: at 0.1 µM
# T1 sequence (whole entry): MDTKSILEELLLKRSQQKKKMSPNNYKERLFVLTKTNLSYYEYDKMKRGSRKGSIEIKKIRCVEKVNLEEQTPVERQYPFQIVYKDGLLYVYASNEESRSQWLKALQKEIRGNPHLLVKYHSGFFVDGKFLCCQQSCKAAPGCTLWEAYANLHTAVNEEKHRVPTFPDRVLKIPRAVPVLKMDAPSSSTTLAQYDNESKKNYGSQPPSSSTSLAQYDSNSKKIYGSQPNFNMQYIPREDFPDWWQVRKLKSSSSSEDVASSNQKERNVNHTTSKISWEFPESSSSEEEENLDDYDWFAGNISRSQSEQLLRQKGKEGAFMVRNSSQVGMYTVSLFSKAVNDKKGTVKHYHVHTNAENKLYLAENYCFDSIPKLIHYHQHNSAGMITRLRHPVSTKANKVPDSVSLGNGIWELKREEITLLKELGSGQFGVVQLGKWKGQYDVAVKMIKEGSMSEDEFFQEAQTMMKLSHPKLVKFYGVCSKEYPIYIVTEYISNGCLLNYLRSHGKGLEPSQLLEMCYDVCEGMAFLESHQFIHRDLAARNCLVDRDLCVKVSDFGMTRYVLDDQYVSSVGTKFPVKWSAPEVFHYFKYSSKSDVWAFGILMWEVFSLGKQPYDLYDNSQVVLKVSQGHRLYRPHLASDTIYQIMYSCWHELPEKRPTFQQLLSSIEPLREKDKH
# [5] = target: T1, Cytoplasmic tyrosine-protein kinase BMX (Homo sapiens); details: at 1 µM
# [6] = target: Protein-tyrosine kinase 6 (Homo sapiens) (UniProt Q13882); details: at 0.1 µM
# [7] = target: Protein-tyrosine kinase 6 (Homo sapiens) (UniProt Q13882); details: at 1 µM
# [8] = target: Tyrosine-protein kinase BTK (Homo sapiens) (UniProt Q06187); details: at 0.1 µM
# [9] = target: Tyrosine-protein kinase BTK (Homo sapiens) (UniProt Q06187); details: at 1 µM
# [10] = target: Tyrosine-protein kinase CSK (Homo sapiens) (UniProt P41240); details: at 0.1 µM;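 further: value given is the averaged percent inhibition of CSK kinase activity, from the GSK PKIS kinase inhibitor set screening panel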
# Sequence of Tyrosine-protein kinase CSK (Homo sapiens) (P41240 2-450 limits assumed): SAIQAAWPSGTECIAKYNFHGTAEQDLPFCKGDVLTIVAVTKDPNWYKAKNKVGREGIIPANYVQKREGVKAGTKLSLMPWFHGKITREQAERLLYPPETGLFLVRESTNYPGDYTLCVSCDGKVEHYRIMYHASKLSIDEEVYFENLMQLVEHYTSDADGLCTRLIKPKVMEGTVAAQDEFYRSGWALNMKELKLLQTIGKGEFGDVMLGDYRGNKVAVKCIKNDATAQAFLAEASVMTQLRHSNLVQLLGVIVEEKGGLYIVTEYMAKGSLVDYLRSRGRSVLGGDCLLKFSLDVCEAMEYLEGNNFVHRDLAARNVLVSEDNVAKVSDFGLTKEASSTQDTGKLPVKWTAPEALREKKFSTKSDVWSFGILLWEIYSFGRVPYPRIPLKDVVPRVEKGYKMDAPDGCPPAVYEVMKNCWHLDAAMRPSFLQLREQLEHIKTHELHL
# Sequence of Tyrosine-protein kinase receptor UFO (Homo sapiens) (P30530 whole entry): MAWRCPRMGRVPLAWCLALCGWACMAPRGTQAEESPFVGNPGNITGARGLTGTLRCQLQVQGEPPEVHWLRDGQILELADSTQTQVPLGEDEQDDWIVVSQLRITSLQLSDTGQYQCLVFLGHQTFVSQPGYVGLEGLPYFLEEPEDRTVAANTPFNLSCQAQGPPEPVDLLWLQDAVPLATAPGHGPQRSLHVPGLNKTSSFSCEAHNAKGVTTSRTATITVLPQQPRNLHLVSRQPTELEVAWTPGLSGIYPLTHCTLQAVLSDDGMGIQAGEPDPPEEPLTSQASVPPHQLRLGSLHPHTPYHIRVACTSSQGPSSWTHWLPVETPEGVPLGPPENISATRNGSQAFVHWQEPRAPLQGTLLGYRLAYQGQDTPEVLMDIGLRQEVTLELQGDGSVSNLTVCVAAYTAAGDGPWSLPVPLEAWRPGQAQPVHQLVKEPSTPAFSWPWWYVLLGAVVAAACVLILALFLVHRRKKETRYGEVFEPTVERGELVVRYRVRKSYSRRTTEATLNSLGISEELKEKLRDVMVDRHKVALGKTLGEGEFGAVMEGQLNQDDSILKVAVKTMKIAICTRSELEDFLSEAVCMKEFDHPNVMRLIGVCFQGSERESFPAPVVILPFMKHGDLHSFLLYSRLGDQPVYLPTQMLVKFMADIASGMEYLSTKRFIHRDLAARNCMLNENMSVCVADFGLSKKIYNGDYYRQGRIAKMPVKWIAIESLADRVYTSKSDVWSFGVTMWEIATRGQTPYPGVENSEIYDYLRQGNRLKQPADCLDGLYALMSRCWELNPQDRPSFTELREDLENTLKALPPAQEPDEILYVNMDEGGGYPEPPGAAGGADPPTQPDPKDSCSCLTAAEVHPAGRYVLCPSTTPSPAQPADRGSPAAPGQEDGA
# Sequence of Tyrosine-protein kinase Blk (Homo sapiens) (P51451 2-505 limits assumed): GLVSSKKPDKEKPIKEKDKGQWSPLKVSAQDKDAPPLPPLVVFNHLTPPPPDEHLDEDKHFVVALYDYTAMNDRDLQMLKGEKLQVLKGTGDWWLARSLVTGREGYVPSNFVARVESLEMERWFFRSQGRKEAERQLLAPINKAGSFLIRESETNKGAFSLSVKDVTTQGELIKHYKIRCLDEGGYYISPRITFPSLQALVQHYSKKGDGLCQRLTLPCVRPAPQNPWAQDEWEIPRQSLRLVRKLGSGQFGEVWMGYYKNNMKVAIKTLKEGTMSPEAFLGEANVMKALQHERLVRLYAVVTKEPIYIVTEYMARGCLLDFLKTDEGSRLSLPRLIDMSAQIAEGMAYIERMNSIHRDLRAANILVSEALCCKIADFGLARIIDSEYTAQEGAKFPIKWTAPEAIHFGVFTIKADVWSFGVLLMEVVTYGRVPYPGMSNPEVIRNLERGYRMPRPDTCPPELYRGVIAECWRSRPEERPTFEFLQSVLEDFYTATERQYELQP
# Sequence of Protein-tyrosine kinase 6 (Homo sapiens) (Q13882 whole entry, looked up): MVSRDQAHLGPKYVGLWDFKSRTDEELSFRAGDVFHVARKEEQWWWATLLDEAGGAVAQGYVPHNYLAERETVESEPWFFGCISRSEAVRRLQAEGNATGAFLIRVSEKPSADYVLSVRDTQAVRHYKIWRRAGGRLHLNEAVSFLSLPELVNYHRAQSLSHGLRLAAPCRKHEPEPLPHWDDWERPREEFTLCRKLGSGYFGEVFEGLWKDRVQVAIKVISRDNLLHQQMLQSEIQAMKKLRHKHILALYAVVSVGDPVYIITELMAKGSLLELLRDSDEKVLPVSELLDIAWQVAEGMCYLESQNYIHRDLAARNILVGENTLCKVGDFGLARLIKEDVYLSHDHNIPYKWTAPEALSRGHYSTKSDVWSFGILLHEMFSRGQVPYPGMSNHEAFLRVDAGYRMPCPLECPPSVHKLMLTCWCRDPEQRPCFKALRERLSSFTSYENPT
# Sequence of Tyrosine-protein kinase BTK (Homo sapiens) (Q06187 whole entry): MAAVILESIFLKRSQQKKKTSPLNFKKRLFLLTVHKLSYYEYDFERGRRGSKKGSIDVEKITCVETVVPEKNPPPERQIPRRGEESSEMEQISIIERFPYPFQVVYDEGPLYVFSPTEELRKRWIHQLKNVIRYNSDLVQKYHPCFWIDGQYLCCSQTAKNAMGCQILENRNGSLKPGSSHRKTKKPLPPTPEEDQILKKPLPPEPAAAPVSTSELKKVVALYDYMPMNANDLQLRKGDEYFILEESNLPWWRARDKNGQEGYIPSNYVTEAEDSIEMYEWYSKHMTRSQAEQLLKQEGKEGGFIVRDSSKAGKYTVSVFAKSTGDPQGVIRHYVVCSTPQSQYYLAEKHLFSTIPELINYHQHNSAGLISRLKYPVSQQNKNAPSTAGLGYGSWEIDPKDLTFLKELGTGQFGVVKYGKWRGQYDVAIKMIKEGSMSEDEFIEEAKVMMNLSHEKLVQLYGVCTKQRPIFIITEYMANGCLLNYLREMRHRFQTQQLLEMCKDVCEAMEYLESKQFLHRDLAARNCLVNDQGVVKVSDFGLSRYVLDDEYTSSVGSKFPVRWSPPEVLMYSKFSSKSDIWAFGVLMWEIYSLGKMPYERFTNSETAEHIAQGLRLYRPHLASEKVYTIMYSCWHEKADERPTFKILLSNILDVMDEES
SMILES,inhibition [1] [%],inhibition [2] [%],inhibition [3] [%],inhibition [4] [%],inhibition [5] [%],inhibition [6] [%],inhibition [7] [%],inhibition [8] [%],inhibition [9] [%],inhibition [10] [%]
Cc1ccc2c(c1)/C(=N/Nc1ccc(S(N)(=O)=O)cc1)C(=O)N2,2.86,0.29,11.2,1.94,-0.8,-3.49,-3.16,0.42,3.78,-2.97
NC(=O)c1sc(-n2cnc3ccccc32)cc1OCc1ccccc1Br,-4.14,2.16,3.7,3.03,4.96,1.74,7.25,-0.65,-0.19,1.13
O=C1Nc2ccccc2/C1=C/Nc1ccc2[nH]c(=O)[nH]c2c1,,7.96,33,5.38,7.7,4.56,8.06,0.87,4.29,6.52
COc1cc(/C=N/Nc2ncnc3c2cnn3C(C)C)ccc1O,-0.23,4.73,45,2.71,17.1,1.02,4.8,-0.92,0.84,0.38
Cc1ccc(NC(=O)CC2CC2)cc1-c1ccc(C(=O)NCC2CC2)cc1,-1.55,2.42,2.73,1.08,5.01,4.58,5.79,1.4,2.39,4.41
COc1cc2ncnc(Nc3ccc(C)c(O)c3)c2cc1OC,,7.68,49,6.28,13,17.5,65.5,0.81,15.9,5.1
NS(=O)(=O)c1ccc(NC=C2C(=O)Nc3ccc4ncsc4c32)cc1,42.4,8.34,58.3,6.93,13.8,3.25,8.92,0.4,3.74,2.77
NS(=O)(=O)c1cccc(-c2cc3ccncc3cc2OCc2ccccc2)c1,-7.14,2.09,6.09,-0.13,4.21,4.43,4.64,-0.27,0.84,5.62
Cc1ccc(O)cc1Nc1ccnc2ccc(S(C)(=O)=O)cc12,,42.8,91.4,76.5,93.2,95.3,103,63.8,77.3,70.3
Cc1ccc2c(-c3ccnc(Nc4ccc5c(c4)OCCO5)n3)c(-c3ccc(C(F)(F)F)cc3)nn2n1,1.14,3.28,4.48,,0.94,0.39,3.26,0.75,1.71,-2.99
C[C@@H](Oc1cc(-n2cnc3ccc(OCC4CCN(C)CC4)cc32)sc1C(N)=O)c1ccccc1C(F)(F)F,12.8,1.16,14.4,-1.33,-2.09,-0.71,-4.24,0.52,-1.06,-4.98
CCn1c(-c2nonc2N)nc2ccc(F)cc21,-5.29,3.96,4.5,5.08,6.05,4.83,8.38,0.19,-0.49,5.53
C[C@@H](Oc1cc(-n2cnc3ccc(OC[C@@H](O)CO)cc32)sc1C(N)=O)c1ccccc1Cl,3.2,-0.24,3.09,4.05,0.31,,-0.38,-0.29,-0.5,-0.73
CCCN1CCCC(c2ccc(Nc3nc(Nc4cc(F)ccc4C(N)=O)c4cc[nH]c4n3)c(OC)c2)C1 (stereo not drawn),57.4,2.11,6.81,5.67,5.71,18.1,67.8,0.49,-1.31,2.66
Nc1nccc(-c2c(-c3ccc(F)cc3)nn3cc(C(F)(F)F)ccc23)n1,5.17,0.6,1.08,-1.09,0.94,1.57,-4.29,0.89,0.4,-0.9
FC(F)(F)c1ccc(-c2nn3ncccc3c2-c2ccnc(Nc3ccc4c(c3)OCCO4)n2)cc1,7.56,3.74,15.7,2.61,0.4,-0.58,12,0.26,7.22,-0.13
Nc1nccc(C#Cc2cncnc2Nc2ccc(OCc3cccc(F)c3)c(Cl)c2)n1,1.72,3.54,5.98,1.74,8.65,4.52,3.74,0.96,7.04,10.2

SMILES,inhibition [1] [%],inhibition [2] [%],inhibition [3] [%],inhibition [4] [%],inhibition [5] [%],inhibition [6] [%],inhibition [7] [%],inhibition [8] [%],inhibition [9] [%],inhibition [10] [%]
c1ccc(Cc2nc3ccc(Nc4ncnc5ccccc45)cc3[nH]2)cc1,-3.16,2.78,7.6,5.75,5.59,5.48,5.84,0.25,1.7,8.17
NS(=O)(=O)c1ccc(Nc2cc(-c3cccc(O)c3)n[nH]2)cc1,-5.6,3.31,6.67,-0.08,4.72,4.78,6.34,-0.39,0.41,4.63
COC(=O)Nc1nc2cc(Oc3ccc(NC(=O)Nc4cccc(Br)c4)cc3)ccc2[nH]1,9.52,3.1,2.8,2.76,1.32,3.81,4.63,1.15,0.55,7.57
NS(=O)(=O)c1ccc(-c2cc3ccncc3cc2OCc2ccccc2)cc1,-1.13,2.2,3.91,4.23,4.75,2.61,5.54,0.49,-0.08,4.58
Cc1nc(-c2ccccc2)n2nc(NCCCN3CCOCC3)ncc12,-0.92,2.04,4.14,3.56,5.57,-2.39,2.23,0.19,0.66,-0.24
Cc1cc(O)cc(C)c1/C=C/c1cncc(C(=O)N(C)C)c1,3.27,2.94,3.78,-2.2,5.69,2.85,6.32,1.28,1.08,4.08
c1ccc(Nc2ncc(-c3ccccc3)o2)cc1,-3.74,1.98,5.16,1.56,7.49,3.8,7.06,-0.11,0.49,4.22
Cc1cc(-c2ccccn2)cc(C)c1/C=C/c1cncc(-c2nn[nH]n2)c1,-1.94,5.71,33.4,1.6,31.2,9.43,51,2.43,0.75,1.73
CS(=O)(=O)Nc1cccc(-c2ccc3c(NC(=O)C4CC4)n[nH]c3c2)c1,1.68,0.09,4.51,4.15,1.52,-1.65,-2.5,0.45,1.66,-2.14
Nc1nccc(-c2c(-c3ccc(F)cc3)ncn2CCCN2CCOCC2)n1,,2.93,5.42,3.6,2.77,4.81,10.8,-0.92,-0.14,2.1
Cc1ccc2c(-c3ccnc(Nc4cccc(C(F)(F)F)c4)n3)c(-c3ccccc3)nn2n1,-3.9,12.4,68.1,7.21,38.2,15.5,70.9,0.51,5.18,4.63
CN(C)C(=O)O[C@@H]1CN[C@@H](C#Cc2cc3ncnc(Nc4ccc(OCc5cccc(F)c5)c(Cl)c4)c3s2)C1,2.48,2.22,3.83,1.11,3.41,-0.15,2.41,-0.22,1.84,-1.53
CC(C)c1ccc2c(c1)NC(=O)/C2=N/Nc1ccc(S(N)(=O)=O)cc1,0.13,1.27,14,0.14,6.03,0.98,1.26,-0.25,0.07,-1.01
CCn1c(-c2nonc2N)nc2c(C#CC(C)(C)O)nc(OCCNC)cc21,-6.1,1.45,3.35,3.16,6.56,5.42,3.09,-1.33,-0.61,1.36
NS(=O)(=O)c1cccc(Nc2cc(-c3ccc(F)cc3)n[nH]2)c1,-3.83,2.05,6.41,-2.37,4.82,1.68,3.52,0.73,0.11,4.6
CC(C)c1ccc(Nc2nccc(-c3cnn4ncccc34)n2)cc1,0.39,1.48,4.76,,5.9,3.47,6.47,-1.04,-0.53,4.27
CS(=O)(=O)CCNCc1nc(-c2ccc3ncnc(Nc4ccc(OCc5cccc(C(F)(F)F)c5)cc4)c3c2)cs1,-2.54,1.22,4.48,3.48,5.73,-0.74,1.75,0.43,1.66,3.59
